Compounds without any hit were thinned out: in the full panel of roughly 83,000, 20% have a hit.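 96-well plates, one dose, 48 hours. Percent growth reported; active if below 10.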 The source made the active and inactive calls.
Each compound was assayed on U251 CNS (assay: NCI-60 one-dose screen, 48 h (100 = growth as untreated, 0 = no growth, -100 = all killed)). Conditions: 10 µM unless noted.
Protocol: Growth inhibition of the U251 human tumor cell line is measured as a screen for anti-cancer activity. Cells are grown in 96 well plates and exposed to the test compound for 48 hours. Compounds are tested at a single concentration, which is 10^-5 M for most compounds. The reported endpoint is percent growth (GI% or GIPRCNT), where numbers from 0 - 100% represent growth inhibition, and numbers from -100% - 0 represent cell death. For example, a value of 40 represents 60% growth inhibition. A value of 0 means no net growth occurred over the course of the experiment. A value of -40 indicates 40% of cells at the beginning of the experiment died by the end of the experiment. A value of -100 means all cells are dead at the end of the experiment.
NCI-60 Human Tumor Cell Lines Screen was performed using the standard one-dose NCI protocol, which is described in more detail at https://dtp.cancer.gov/discovery_development/nci-60/default.htm.
Compounds with GIPRCNT values below 10 were considered active. Activity score was based on GIPRCNT using the following formula: […]
Score is 0 for GIPRCNT values of 100 or above, 50 for GIPRCNT values of 0, and 100 for GIPRCNT values of -100.

**Q.** How did the growth turn out when `Cc1ccc(-n2c3c(c(-c4ccccc4)c2-c2ccccc2)C2=NCCN2C=N3)cc1` was run?
**A.** 92% (inactive)

**Q.** With `C=C1C(=O)O[C@H]2[C@H]1CC/C(COC(=O)NCc1c[nH]c3ccc(Br)cc13)=C\CC[C@@]1(C)O[C@@H]21` as the compound, how does the growth read?
**A.** 3.96% (active)

**Q.** `COc1ccc(-c2cnc3c(-c4cccc5cnccc45)cnn3c2)cc1` was tested. Which growth did it give?
**A.** 56.3% (inactive)

**Q.** How did the growth turn out when `CN1CCN(C(=O)[C@]23CCC(C)(C)C[C@H]2C2=CC[C@@H]4[C@@]5(C)C/C(=C/c6cccnc6)C(=O)C(C)(C)[C@@H]5CC[C@@]4(C)[C@]2(C)CC3)CC1` was run?
**A.** 44.7% (inactive)

**Q.** With `CC(=O)c1ccc(NS(=O)(=O)c2cccc(C(=O)Nc3ccc(Br)cc3)c2)cc1` as the compound, how does the growth read?
**A.** 70.8% [25 µM] (inactive)

**Q.** With `NC1[C@H](c2c[nH]c3ccccc23)c2c([nH]c3ccccc23)[C@H]1c1c[nH]c2ccccc12` (stereo not given in full) as the compound, how does the growth read?
**A.** 100% (inactive)

**Q.** For `Cc1ccc(C(=O)/C(=C\c2ccc([N+](=O)[O-])cc2)S(=O)Cc2ccc(Cl)cc2)cc1` (stereo not given), which growth is on record?
**A.** 9.49% (active)

**Q.** Which growth does the source give for `COc1cc(C2C3=C(COC3=O)N(CCO)c3cc4c(cc32)OCO4)cc(OC)c1OC` (stereo not given) here?
**A.** 2.92% (active)

**Q.** Which growth does the source give for `COc1cc(/C(C)=C(\c2ccc(Cl)cc2)c2ccc(OCCN3CCCC3)cc2)ccc1F` here?
**A.** 46.1% (inactive)

**Q.** Which growth does the source give for `COc1ccc(OC)c(-c2cc(-c3ccc(Cl)cc3)c3c(N)c(C(=O)c4ccc(Cl)cc4)sc3n2)c1` here?
**A.** 101% (inactive)

**Q.** How did the growth turn out when `CC1(C)CC(O)CCCCCCOc2c(CN)cccc2NC(=O)c2nc(cnc2N)-c2ccc(cc2)S1(=O)=O` (stereo not given) was run?
**A.** -26.6% (active)

**Q.** For `O=C1C=CC(=O)N1c1cccc(Cl)c1`, which growth is on record?
**A.** 99.2% (inactive)

**Q.** For `C=C(C)[C@@H]1CC[C@]2(C(=O)N3CCN(C)CC3)CC[C@]3(C)[C@H](CC[C@@H]4[C@@]5(C)C/C(=C/c6ccncc6)C(=O)C(C)(C)[C@@H]5CC[C@]43C)[C@@H]12`, which growth is on record?
**A.** 47% (inactive)

**Q.** Which growth does the source give for `COc1ccc(-c2nc([C@@H](C)Sc3nc(N)cc(N)n3)c(C)s2)cc1OCCN1CCOCC1` here?
**A.** 91.8% (inactive)

**Q.** With `O=C(Nc1ccc(Cl)cc1)c1cc(NCc2cc(O)ccc2O)ccc1O` as the compound, how does the growth read?
**A.** 71.8% (inactive)

**Q.** `N#Cc1cccc(-c2ccc3c(c2)NC(=O)/C3=C\c2ccc[nH]2)c1` was tested. Which growth did it give?
**A.** 92.8% (inactive)

**Q.** For `COc1cc2oc(-c3cccc(C(=O)Nc4ccc(Br)cc4)c3)cc(=O)c2c(OC)c1OC`, which growth is on record?
**A.** 65.7% (inactive)

**Q.** Which growth does the source give for `CC[C@]12C=CCN3CC[C@@]4(c5cc(NC(=O)CCC(=O)O[C@H]6CC[C@H]7[C@@H]8CCC9=CC(=O)CC[C@@H]9[C@H]8CC[C@]67C)c(OC)cc5N(C)[C@H]4[C@@](O)(C(=O)OC)[C@@H]1OC(C)=O)[C@@H]32` here?
**A.** 74.1% (inactive)

**Q.** `COc1cc2c(cc1OC)C(=O)/C(=C/c1cc(C)c(O)c(C)c1)S2` was tested. Which growth did it give?
**A.** 27.2% (inactive)

**Q.** `C#Cc1cccc(NC(=O)c2cccc(NC(=O)CCl)c2)c1` was tested. Which growth did it give?
**A.** -93.7% [8.25 µM] (active)

**Q.** How did the growth turn out when `O=C1c2ccccc2C(=O)c2c([N+](=O)[O-])ccc(Cl)c21` was run?
**A.** 65.6% (inactive)

**Q.** `COc1cc(NC(C)CCCNC(=O)CCC(=O)NCCCNCCCCCCCCCCNCCCNC(=O)CCC(=O)NCCCC(C)Nc2cc(OC)cc3cccnc23)c2ncccc2c1` (stereo not given) was tested. Which growth did it give?
**A.** 50.8% [8 µM] (inactive)

**Q.** `O=C(O)c1ccc(NCc2cn(-c3ccc(C(F)(F)F)cc3)nc2-c2ccc(C(=O)O)cc2)cc1` was tested. Which growth did it give?
**A.** 99.7% (inactive)

**Q.** Which growth does the source give for `COC(=O)C(CC=O)C(=O)C(=O)Nc1cccc(C(F)(F)F)c1` (stereo not given) here?
**A.** 79.2% (inactive)

**Q.** For `O=C(CCN1CCCC1)Nc1ccc2c(Nc3ccc(Br)cc3)c3ccccc3nc2c1`, which growth is on record?
**A.** -51% (active)

**Q.** `COc1ccc(-c2cnc3c(-c4cccc5ncccc45)cnn3c2)cc1` was tested. Which growth did it give?
**A.** 16.3% (inactive)

**Q.** For `COCCCN1CC(O)=C(c2nc(-c3ccc(C)cc3)cs2)C1=N`, which growth is on record?
**A.** 100% (inactive)

**Q.** Which growth does the source give for `CCOC(=O)C1=C(C)NC(SCc2cc(=O)oc3ccc(F)cc23)=N[C@@H]1c1cccc2ccccc12` here?
**A.** 102% (inactive)

**Q.** With `CN(CCN(C)c1ccc(C(=N)N)cc1)c1ccc(C(=N)N)cc1` as the compound, how does the growth read?
**A.** 95.4% (inactive)

**Q.** How did the growth turn out when `CCOc1ccc(Nc2nc(-c3ccc4c(c3)NC(=O)CO4)cs2)cc1` was run?
**A.** 66.8% (inactive)

**Q.** How did the growth turn out when `C=C1C(=O)O[C@H]2[C@H]1CC/C(CNC(=O)/C=C/c1cccc(OC)c1)=C\CC[C@@]1(C)O[C@@H]21` was run?
**A.** 47.3% (inactive)

**Q.** How did the growth turn out when `Cc1ccc(-c2[nH][nH]c(=O)c2-c2nc3ccccc3s2)cc1` was run?
**A.** 103% (inactive)

**Q.** Which growth does the source give for `CNCCOc1nc2c3cnccc3cc(-c3cc(OC)c(OC)c(OC)c3)c2c2ccncc12` here?
**A.** -17.1% (active)

**Q.** How did the growth turn out when `CNC(=O)c1cccc(Cn2nc(C)c(NC(=O)c3ccc(COc4ccc(C(F)(F)F)cc4C)cc3)c2C)n1` was run?
**A.** 44.7% (inactive)

**Q.** With `CCN(CC)CCOc1ccc(NC(=O)C(C(C)C)N2C(=O)/C(=C/c3ccc(Br)cc3)SC2=S)cc1` (stereo not given) as the compound, how does the growth read?
**A.** 71.7% (inactive)

**Q.** How did the growth turn out when `CCOC(=O)c1nc2c3ccccc3ccn2c1C(=O)OCC` was run?
**A.** 105% (inactive)

**Q.** Which growth does the source give for `O=C1Nc2ccccc2/C1=C\c1c(-c2ccccc2)nc2ccccn12` here?
**A.** 62.9% (inactive)

**Q.** For `CN1CCN(CCNc2nccc(-c3c(-c4cccc(O)c4)nc4sccn34)n2)S1(=O)=O`, which growth is on record?
**A.** 94.2% (inactive)

**Q.** Which growth does the source give for `COc1ccc(/C=C/c2nc(Nc3ccc(S(=O)(=O)NC(C)=O)cc3)c3ccccc3n2)cc1` here?
**A.** 74.8% (inactive)

**Q.** Which growth does the source give for `Cc1nc2ccc(Cl)cn2c1-c1nnc(SCc2ccc([N+](=O)[O-])cc2)o1` here?
**A.** 57.7% (inactive)
